Common to all, as to assay: DAPPL (digital affinity profiling via proximity ligation, sequencing); 10 mM Tris-HCl pH 7.5, 50 mM NaCl, 1 mM DTT, 4% glycerol, room temperature, 30 min; GST-TFs on glutathione beads, 16-mer random dsDNA library, 0.1% formaldehyde crosslink after washing; high values mean tight binding
Holding throughout (conditions): protein: recombinant; tags: N-terminal GST; dsDNA, one strand shown

For one assay, the target named is T1, ERF (Homo sapiens, UniProt P50548 1-548).
T1 sequence: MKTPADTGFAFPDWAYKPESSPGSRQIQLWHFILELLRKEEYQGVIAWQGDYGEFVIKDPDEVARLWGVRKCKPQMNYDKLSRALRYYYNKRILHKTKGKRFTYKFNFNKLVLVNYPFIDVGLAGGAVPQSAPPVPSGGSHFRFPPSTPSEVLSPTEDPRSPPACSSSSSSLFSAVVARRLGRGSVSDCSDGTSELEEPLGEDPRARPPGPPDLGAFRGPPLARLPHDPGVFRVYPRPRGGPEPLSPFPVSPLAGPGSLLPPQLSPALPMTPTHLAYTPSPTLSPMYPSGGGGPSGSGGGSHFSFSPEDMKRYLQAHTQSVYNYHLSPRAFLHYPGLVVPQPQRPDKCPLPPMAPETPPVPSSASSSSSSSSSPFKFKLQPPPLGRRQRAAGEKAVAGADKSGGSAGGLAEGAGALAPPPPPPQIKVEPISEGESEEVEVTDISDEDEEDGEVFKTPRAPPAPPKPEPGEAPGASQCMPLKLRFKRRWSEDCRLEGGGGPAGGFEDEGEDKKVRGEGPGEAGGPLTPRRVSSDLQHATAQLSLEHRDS
Put shortly:
(§1)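 Pools were built from human transcription factors expressed in yeast as GST fusions, captured on glutathione beads and DNA-barcoded, along with a tag-only sample. Incubation with 200 nmole of a 16-mer random double-stranded DNA library lasted 30 min at room temperature in Tris/NaCl/DTT/glycerol buffer, and was followed by washing, 0.1% formaldehyde crosslinking, proximity ligation, PCR amplification and Illumina NextSeq500 sequencing. Binding signal is the quotient of each hexamer's read frequency for a factor and its frequency for the tag-only sample.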

The target of another assay is T2, ETV3L (Homo sapiens, UniProt Q6ZN32 1-361).
T2 sequence: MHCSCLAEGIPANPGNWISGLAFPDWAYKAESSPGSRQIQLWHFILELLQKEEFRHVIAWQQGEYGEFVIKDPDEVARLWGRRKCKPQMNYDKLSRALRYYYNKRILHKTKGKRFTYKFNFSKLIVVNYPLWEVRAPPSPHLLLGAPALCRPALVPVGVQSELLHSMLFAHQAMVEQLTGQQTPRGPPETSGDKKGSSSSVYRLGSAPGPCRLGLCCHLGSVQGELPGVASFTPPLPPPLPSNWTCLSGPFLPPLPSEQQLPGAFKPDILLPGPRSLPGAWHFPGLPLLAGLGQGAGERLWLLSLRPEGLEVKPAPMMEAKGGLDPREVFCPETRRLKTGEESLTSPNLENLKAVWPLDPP
An outline of the steps:
as §1

The target of a further assay is T3, ETS2 (Homo sapiens, UniProt P15036 1-469).
T3 sequence: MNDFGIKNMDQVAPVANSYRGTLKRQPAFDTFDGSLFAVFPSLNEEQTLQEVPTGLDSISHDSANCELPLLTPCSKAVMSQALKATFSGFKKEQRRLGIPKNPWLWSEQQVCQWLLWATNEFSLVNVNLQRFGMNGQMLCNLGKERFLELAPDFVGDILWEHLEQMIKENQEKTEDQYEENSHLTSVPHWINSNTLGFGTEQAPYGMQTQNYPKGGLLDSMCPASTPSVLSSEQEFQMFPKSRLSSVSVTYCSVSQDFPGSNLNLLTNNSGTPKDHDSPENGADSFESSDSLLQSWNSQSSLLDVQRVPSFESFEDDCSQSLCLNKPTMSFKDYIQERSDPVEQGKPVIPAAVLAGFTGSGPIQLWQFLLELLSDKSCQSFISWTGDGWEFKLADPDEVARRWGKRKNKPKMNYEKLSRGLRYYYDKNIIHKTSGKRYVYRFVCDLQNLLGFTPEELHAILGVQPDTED
Put shortly:
as §1

Another assay has as its target T4, SPDEF (Homo sapiens, UniProt O95238 1-335).
T4 sequence: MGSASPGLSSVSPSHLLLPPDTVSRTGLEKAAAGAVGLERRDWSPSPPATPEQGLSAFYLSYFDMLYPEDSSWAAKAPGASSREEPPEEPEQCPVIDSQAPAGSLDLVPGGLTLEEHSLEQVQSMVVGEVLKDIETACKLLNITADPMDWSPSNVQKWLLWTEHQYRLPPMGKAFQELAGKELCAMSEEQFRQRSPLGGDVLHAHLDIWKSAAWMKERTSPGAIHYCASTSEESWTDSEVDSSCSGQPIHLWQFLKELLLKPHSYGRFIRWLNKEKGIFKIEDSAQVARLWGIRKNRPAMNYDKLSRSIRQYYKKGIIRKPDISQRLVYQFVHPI
An outline of the steps:
as §1

Another assay has as its target T5, ETV7 (Homo sapiens, UniProt Q9Y603 1-341).
T5 sequence: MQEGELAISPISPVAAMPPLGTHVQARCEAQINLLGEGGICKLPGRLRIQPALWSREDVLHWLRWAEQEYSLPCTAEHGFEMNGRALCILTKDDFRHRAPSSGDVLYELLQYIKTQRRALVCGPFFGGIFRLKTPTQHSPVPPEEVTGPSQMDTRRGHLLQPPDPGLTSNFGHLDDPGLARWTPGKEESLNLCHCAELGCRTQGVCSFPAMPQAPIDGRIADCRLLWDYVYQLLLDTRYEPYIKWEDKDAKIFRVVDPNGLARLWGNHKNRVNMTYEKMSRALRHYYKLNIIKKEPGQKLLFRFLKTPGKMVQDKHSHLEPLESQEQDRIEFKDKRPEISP
Put shortly: as §1

The next assay has as its target T6, ELF5 (Homo sapiens, UniProt Q9UKW6-2 1-255).
T6 sequence: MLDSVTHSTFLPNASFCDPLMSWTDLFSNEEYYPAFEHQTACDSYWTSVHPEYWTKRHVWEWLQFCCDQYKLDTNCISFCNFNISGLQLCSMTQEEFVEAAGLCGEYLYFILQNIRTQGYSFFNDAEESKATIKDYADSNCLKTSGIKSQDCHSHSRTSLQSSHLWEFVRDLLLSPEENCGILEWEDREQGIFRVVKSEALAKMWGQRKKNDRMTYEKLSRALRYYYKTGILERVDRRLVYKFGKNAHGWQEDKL
An outline of the steps: as §1

The target of another assay is T7, ETV3 (Homo sapiens, UniProt P41162-2 1-143).
T7 sequence: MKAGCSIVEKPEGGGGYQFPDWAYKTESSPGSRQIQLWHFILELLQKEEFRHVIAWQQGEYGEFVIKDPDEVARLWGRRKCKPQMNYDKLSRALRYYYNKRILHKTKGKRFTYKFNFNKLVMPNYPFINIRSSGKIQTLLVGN
Put shortly:
as §1

Another assay concerns the target ETV6 (Homo sapiens, UniProt P41212 1-452). Put shortly: as §1

Sequence of ETV6 (P41212 whole entry): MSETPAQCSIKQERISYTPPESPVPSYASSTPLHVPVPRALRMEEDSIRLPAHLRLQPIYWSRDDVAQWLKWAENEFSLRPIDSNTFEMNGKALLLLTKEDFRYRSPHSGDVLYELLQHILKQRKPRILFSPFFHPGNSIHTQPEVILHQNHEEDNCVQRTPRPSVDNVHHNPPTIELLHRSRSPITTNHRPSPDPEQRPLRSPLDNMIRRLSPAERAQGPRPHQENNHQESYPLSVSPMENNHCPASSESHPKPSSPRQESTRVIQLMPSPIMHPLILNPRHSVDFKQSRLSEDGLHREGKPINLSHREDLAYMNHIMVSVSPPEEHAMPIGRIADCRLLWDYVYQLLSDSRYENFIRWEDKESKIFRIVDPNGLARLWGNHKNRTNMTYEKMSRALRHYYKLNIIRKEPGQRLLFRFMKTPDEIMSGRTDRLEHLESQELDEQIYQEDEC

In the case of TATGTG, the binding signal was 1.07 fold enrichment (6-mer frequency, TF over GST control) with ERF; 1.02 fold enrichment (6-mer frequency, TF over GST control) in the assay with ETV3L; 1.07 fold enrichment (6-mer frequency, TF over GST control) in the assay with ETS2; 1.09 fold enrichment (6-mer frequency, TF over GST control) in the assay with SPDEF; 1.04 fold enrichment (6-mer frequency, TF over GST control) with ETV7; 1.01 fold enrichment (6-mer frequency, TF over GST control) with ELF5. Besides, the binding signal with ETV3 was 1.09 fold enrichment (6-mer frequency, TF over GST control); in the assay with ETV6, 1.07 fold enrichment (6-mer frequency, TF over GST control).

For CTGACA, the binding signal is 1.21 fold enrichment (6-mer frequency, TF over GST control) with ERF; 1.34 fold enrichment (6-mer frequency, TF over GST control) with ETV3L; 1.22 fold enrichment (6-mer frequency, TF over GST control) with ETS2; 1.24 fold enrichment (6-mer frequency, TF over GST control) with SPDEF; 1.37 fold enrichment (6-mer frequency, TF over GST control) in the assay with ETV7; 1.26 fold enrichment (6-mer frequency, TF over GST control) with ELF5. The binding signal in the assay with ETV3 is 1.24 fold enrichment (6-mer frequency, TF over GST control); in the assay with ETV6 it was 1.24 fold enrichment (6-mer frequency, TF over GST control).

As for AAGCGG, the binding signal is 1.08 fold enrichment (6-mer frequency, TF over GST control) with ERF; 1.17 fold enrichment (6-mer frequency, TF over GST control) with ETV3L; 1.13 fold enrichment (6-mer frequency, TF over GST control) with ETS2; 1.08 fold enrichment (6-mer frequency, TF over GST control) with SPDEF; 1.16 fold enrichment (6-mer frequency, TF over GST control) with ETV7; 1.13 fold enrichment (6-mer frequency, TF over GST control) in the assay with ELF5. In addition, the binding signal with ETV3 was 1.15 fold enrichment (6-mer frequency, TF over GST control); with ETV6 it was 1.23 fold enrichment (6-mer frequency, TF over GST control).

Turning to GTACAA, the binding signal was 1.03 fold enrichment (6-mer frequency, TF over GST control) with ERF; 1.09 fold enrichment (6-mer frequency, TF over GST control) in the assay with ETV3L; 1.1 fold enrichment (6-mer frequency, TF over GST control) in the assay with ETS2; 1.06 fold enrichment (6-mer frequency, TF over GST control) with SPDEF; 1.12 fold enrichment (6-mer frequency, TF over GST control) with ETV7; 1.03 fold enrichment (6-mer frequency, TF over GST control) in the assay with ELF5. The binding signal with ETV3 is 1.11 fold enrichment (6-mer frequency, TF over GST control); with ETV6, 1.15 fold enrichment (6-mer frequency, TF over GST control).

For CATTTC, the binding signal with ERF was 1.72 fold enrichment (6-mer frequency, TF over GST control); with ETV3L, 1.81 fold enrichment (6-mer frequency, TF over GST control); with ETS2 it was 1.87 fold enrichment (6-mer frequency, TF over GST control); with SPDEF it was 1.75 fold enrichment (6-mer frequency, TF over GST control); with ETV7, 1.68 fold enrichment (6-mer frequency, TF over GST control); in the assay with ELF5, 2.15 fold enrichment (6-mer frequency, TF over GST control). In addition, the binding signal with ETV3 is 1.87 fold enrichment (6-mer frequency, TF over GST control); in the assay with ETV6 it was 2.02 fold enrichment (6-mer frequency, TF over GST control).

As for CACTCT, the binding signal with ERF was 1.37 fold enrichment (6-mer frequency, TF over GST control); in the assay with ETV3L, 1.29 fold enrichment (6-mer frequency, TF over GST control); in the assay with ETS2, 1.27 fold enrichment (6-mer frequency, TF over GST control); with SPDEF, 1.14 fold enrichment (6-mer frequency, TF over GST control); with ETV7, 1.19 fold enrichment (6-mer frequency, TF over GST control); in the assay with ELF5, 1.18 fold enrichment (6-mer frequency, TF over GST control). For the same sequence, the binding signal with ETV3 was 1.43 fold enrichment (6-mer frequency, TF over GST control); with ETV6, 1.23 fold enrichment (6-mer frequency, TF over GST control).

In the case of ATCATA, the binding signal was 1.12 fold enrichment (6-mer frequency, TF over GST control) in the assay with ERF; 1.12 fold enrichment (6-mer frequency, TF over GST control) with ETV3L; 1.03 fold enrichment (6-mer frequency, TF over GST control) in the assay with ETS2; 1.03 fold enrichment (6-mer frequency, TF over GST control) with SPDEF; 1.1 fold enrichment (6-mer frequency, TF over GST control) with ETV7; 1.11 fold enrichment (6-mer frequency, TF over GST control) in the assay with ELF5. For the same sequence, the binding signal with ETV3 was 1.09 fold enrichment (6-mer frequency, TF over GST control); in the assay with ETV6, 1.1 fold enrichment (6-mer frequency, TF over GST control).

The record behind these values is paper PMC7862700, “An all-to-all approach to the identification of sequence-specific readers for epigenetic DNA modifications on cytosine”.
